SMN2 splice enh: increases expression of the SMN2 splice variant | HEK293 SMN2-luciferase splicing reporter, luminescence, 30-36 h | Potency, µM (highest dose often 46.1 µM), without a hit: at the top dose activity change, positive = activation, hits mostly activators | actives 2.8% (n = 210,000); also: % of control where 0% means no effect; nearly all actives have a fitted effect of over 55% in size
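HEK293 cells carry an SMN2 […]–luciferase reporter in which exon 7 inclusion puts luciferase in frame. Cells were plated 10-12 h before compound addition, then incubated 30-36 h at 37C. ONE-Glo luminescence was read; sodium butyrate at 4.5 mM final served as control.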
KinaseGlo FLuc: counter-screen: inhibitors of Kinase-Glo firefly luciferase; Q27757; actives 0.28% (n = 200,000); Potency, µM (series often up to 38.3 µM), for the others: top-dose activity change, negative = inhibition, hits mostly inhibitors; Kinase-Glo luciferase, ATP luminescence, 8 min; also: % is scaled to controls: 0 for no effect and ±100 for the full control effect; nearly all actives have a fitted effect of over 60% in size
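Kinase-Glo luciferase light output from ATP and luciferin was measured with 10 uM ATP, within the enzyme's linear range. Buffer: 50 mM imidazole pH 7.2, 50 mM KCl, 7 mM MgCl2, 0.01% Tween 20, 0.05% BSA; luminescence read after 8 min at ambient temperature.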
ELG1 genotoxic: induces genotoxicity in HEK293T cells with luciferase-tagged ELG1; Potency, µM (top dose mostly 46 µM), inactives show at the highest dose activity change, positive = activation, most hits filed as activators; HEK293T ELG1-luciferase reporter, luminescence, 16 h; actives 1.3% (n = 330,000); AID 504466; also: % of control where 0% means no effect; nearly all actives have a fitted effect of over 60% in size
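Quantitative HTS format in 1536-well plates. HEK293T ELG1-luciferase reporter cells receive test compound and are incubated 16 hr at 37 °C, 5% CO2; ONE-Glo added, 30 min room temperature, then luminescence read.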
Rab9 promoter act: Rab9 promoter activation; Huh7 Rab9 promoter-luciferase reporter, luminescence, 24 h; Potency, µM (top dose mostly 9.22 µM), without a hit: at the highest dose activation, negative = inhibition, most hits filed as activators; actives 2.8% (n = 320,000); also: % of control where 0% means no effect; nearly all actives have a fitted effect of over 60% in size
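Steps: seed 1500 Huh7 Rab9-luc cells per well, rest 2 h at 37 °C; add compound in DMSO; incubate 24 h; add luciferase reagent, 10 min ambient; read luminescence.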
NPC1 prom act: NPC1 promoter activation | Huh7 NPC1 promoter luciferase reporter, 24 h | Potency, µM (series often up to 9.22 µM), inactives show at the highest dose activation, most hits filed as activators | actives 2.4% (n = 320,000) | AID 485313; also: % of control where 0% means no effect; nearly all actives have a fitted effect of over 60% in size
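In 1536-well qHTS, Huh7 cells harboring an NPC1 promoter–luciferase construct received compound for 24 h; activation was quantified by luminescence following luciferase reagent addition.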
FLuc counter: counter-screen for miR-21 project: firefly luciferase inhibitors or activators | actives 6.9% (n = 360,000) | Potency, µM (series often up to 57.5 µM), without a hit: top-dose activity change, negative = inhibition, usual class: inhibitors | purified FLuc, Km substrates, luminescence inhibition;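 also: plate controls were vehicle for no effect and reference inhibitor for full effect; nearly all actives have a fitted effect of over 55% in size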
Target sequence (P08659 whole entry, looked up): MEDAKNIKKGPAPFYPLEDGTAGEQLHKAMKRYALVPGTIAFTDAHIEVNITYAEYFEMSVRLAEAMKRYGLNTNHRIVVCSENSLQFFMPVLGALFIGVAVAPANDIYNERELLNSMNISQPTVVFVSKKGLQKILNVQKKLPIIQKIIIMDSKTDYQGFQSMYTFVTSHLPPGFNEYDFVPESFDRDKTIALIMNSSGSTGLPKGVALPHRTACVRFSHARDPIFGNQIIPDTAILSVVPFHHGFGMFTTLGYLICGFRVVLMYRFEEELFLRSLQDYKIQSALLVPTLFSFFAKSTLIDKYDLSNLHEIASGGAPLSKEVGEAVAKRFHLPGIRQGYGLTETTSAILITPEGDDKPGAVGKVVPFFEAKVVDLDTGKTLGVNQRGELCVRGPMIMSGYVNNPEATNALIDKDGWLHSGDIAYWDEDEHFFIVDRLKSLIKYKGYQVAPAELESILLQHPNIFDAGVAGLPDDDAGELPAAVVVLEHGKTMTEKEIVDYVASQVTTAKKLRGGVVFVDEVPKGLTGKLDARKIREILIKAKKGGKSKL
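Purified P. pyralis luciferase (10nM final) with 10uM D-luciferin and 10uM ATP (Km levels) in 50mM Tris acetate pH 7.5, 10mM Mg acetate, 0.01% Tween-20, 0.05% BSA; qHTS 6-point titration, ~60 µM downward; luminescence read.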
* = called active by the depositor; u = inconclusive; x = no result given; [ ] = remark or other dose. Rows were chosen to be rich in hits. Some 7.4% of all compounds tested hit in one or more screens of this group. Calls follow the shape of the dose curve; as a rule, active = well fitted curve in the direction sought with a large enough effect; inconclusive = small, poorly fitted or top-dose-only effect, or another doubt; inactive = no such curve, though single readings can be large; an effect the other way counts as inactive or inconclusive. Potency is read from the fitted curve at half-maximal effect.

SMILES	SMN2 splice enh	KinaseGlo FLuc	ELG1 genotoxic	Rab9 promoter act	NPC1 prom act	FLuc counter
O=c1cc(-c2cccc(-c3ccc(C(F)(F)F)cc3)c2)c2cc3c(cc2o1)OCO3	x	2%[39.9 µM]	x	x	x	x
Cc1ccc(C2=CC(c3ccccc3F)n3c(nc4ccccc43)N2)cc1C (stereo not drawn)	x	x	x	x	x	6µM*
Cc1ccc(NC(=S)NNS(=O)(=O)c2ccc3ccccc3c2)cc1Cl	x	x	-7%	2%	-2%	-18%
COc1ccccc1NC(=O)c1cc(=O)[nH]c2ccccc12	x	x	-1%	11%	11%	-3%
O=C(c1cc2ccccc2c(=O)o1)N1CCCCCC1	2%	-3%	15%	13%	1%	24µM*
C/C(=N\NC(=O)c1nc2ccccn2c1C)c1cc2ccccc2o1	11%	3%	-6%	3%	-2%	-3%
COc1ccc(F)cc1S(=O)(=O)NCCc1c(C)[nH]c2c(Cl)cccc12	x	x	x	x	x	-4%
Cc1ccc(NCc2ccccc2O)cc1C	17%	-2%	u	20%	14%	u
Cc1ccc2c(c1)Cc1c(nc(-c3ccc(Cl)cc3)nc1SCC(=O)N1CCCCC1)O2	5%	x	x	x	x	-4%
COCCn1c(SCC(=O)Nc2cc(C)nn2-c2ccccc2)nnc1-c1ccncc1	2%	1%	-1%	1%	-3%	2%
COc1ccc(C(=O)/C=C/Nc2ccc(S(=O)(=O)Nc3ncccn3)cc2)cc1	17%	3%	6%	3%	6%	u
CC(C)Sc1nc2ccc(Br)cc2[nH]1	x	-2%	u	u	23%	17µM*
Cc1c(C(=O)Nc2ccc(Br)cc2)cnn1C	13µM*	2%	u	u	u	13µM*
Cc1cccc(NC(=O)COc2ccc3c(c2)CCC3)n1	x	x	17%	u	25%	11µM*
CC(C)OC(=O)Cn1nnc2c(cnn2-c2ccccc2)c1=O	26%	-1%	14%	18%	17%	17µM*
COc1ccc(/C=C2\SC(=S)N(CCC(=O)Nc3cccc(C(=O)O)c3)C2=O)cc1	x	x	8%	2%	18%	5.4µM*
Cc1ccc(NC(=O)c2ccc3ccccc3n2)nc1	3.2µM*	-13%	9.2µM*	3.5µM*	2.5µM*	1.7µM*
COc1ccc(/C=C\c2onc(C)c2S(=O)(=O)N2CCC(C(=O)NCCC(C)C)CC2)cc1	-10%	3%	0%	6.3µM*	-3%	1%
CC(C)c1ccc(NC(=O)Cc2c(C(=O)O)n(C)c3ccccc23)cc1	x	x	6%	1%	1%	-19%
O=C(NNC(=O)c1ccc(Cl)cc1Cl)c1ccncc1	u	0%	7%	0%	2%	13µM*
COc1ccc(/C=C/C(=O)C(C(N)=O)=C2SCCS2)cc1	-72%	-2%	5%	20%	16%	9.5µM*
O=C(CSc1n[nH]c(=O)n1C1CC1)c1c[nH]c2ccccc12	x	x	16%	20%	3%	-17%
COc1ccc(NC(=O)c2coc(C)c2)cc1	x	x	u	u	u	24µM*
Cc1cccc(NC(=S)NNC(=O)c2ccc3c(c2)OCO3)c1	13µM*	-5%	u	1.8µM*	u	4.8µM*
CSc1ccc(/C=C/C(=O)Nc2ccccc2)cc1	3.2µM*	13µM*	-4%	0.32µM*	0.32µM*	0.24µM*
SMILES	SMN2 splice enh	KinaseGlo FLuc	ELG1 genotoxic	Rab9 promoter act	NPC1 prom act	FLuc counter
Cc1ccc(C2(C)NC(=O)N(CC(=O)c3ccc(Cl)s3)C2=O)cc1 (stereo not drawn)	22%	-2%	-1%	-4%	-3%	2%
N#Cc1c(/N=C/c2cccs2)sc2c1CCCCC2	-24%	u	0.52µM*	2µM*	3.5µM*	0.38µM*
CS(=O)(=O)c1ccc(-c2nnc(NC(=O)c3ccco3)o2)cc1	x	x	10%	-4%	0%	12µM*
COc1ccc(-c2nc3ccccc3o2)cc1OC	x	x	u	22%	u	11µM*
COCCN(C(=O)c1ccccc1OC)c1nnc(C)s1	-10%	0%	-1%	-4%	-2%	-1%
CCCN(CCC)CCNC(=O)CCC(=O)Nc1ccc2nc(N3CCOCC3)cc(C)c2c1	x	x	u	3.5µM*	u	-1%
O=C(CCC(=O)c1cccs1)NCc1cccc(Cl)c1	x	x	2%	-1%	-3%	1%
CC(Oc1ccc(Cl)cc1Cl)c1nc(-c2ccc(NC(=O)c3ccco3)cc2)no1 (stereo not drawn)	-39%	-14%	u	u	29%	15µM*
CCn1c(=O)cc(OCC(=O)N(C)c2ccc(OC)cc2)c2ccccc21	6%	x	x	x	x	2%
CCOC(=O)/C(=N\Nc1ccc(OC)cc1)c1csc(Nc2ccccc2)n1	2%	17%	11%	-3%	1%	9.5µM*
CCn1c(-c2ccco2)nc2ccccc21	9%	-15%	28%	18%	22%	19µM*
Cc1noc(NS(=O)(=O)c2ccc(NC(=O)/C=C/c3ccc(Br)cc3)cc2)c1C	x	x	6%	3%	-7%	u
COc1ccc(OC)c(S(=O)(=O)N2CCN(C(=O)c3cc(C4CC4)nn3-c3ccccc3)CC2)c1	x	x	-1%	12%	-1%	2%
Cc1ccc(O)c(C(=O)/C=C/c2ccc3c(c2)OCCCO3)c1	u	u	u	u	u	5.4µM*
COc1ccc(OC)c(-c2cc(C(=O)N3CCOCC3)no2)c1	x	x	0%	-4%	0%	-4%
COc1ccc(C(=O)CCC(=O)NC2=NCCS2)cc1	x	x	8%	2%	5%	-6%
O=[N+]([O-])c1ccccc1S(=O)(=O)Nc1ccc(-c2ccc(N3CCOCC3)nn2)cc1	x	x	3%	19%	17%	u
O=C(CCc1nc2ccccc2s1)OCC(=O)c1ccccc1	18%	1%	13%	22%	14%	19µM*
CCC(C)NC(=O)c1ccc(N2CC3CC(C2)c2cccc(=O)n2C3)c(NC(=O)c2ccc(Br)o2)c1 (stereo not drawn)	x	x	0%	0%	2%	0%
CCOc1ccc(-c2c(C(=O)N/N=C/C3CCCCC3)nnn2-c2nonc2N)cc1	x	x	0%	-6%	-3%	7%
CN(C)c1ccc(/C=C2/C(=O)Nc3ccccc32)cc1	x	-9%	x	x	x	x
Cc1cccc(C(=O)N2c3ncnn3C3(CCCCC3)[C@@H]3CCCC[C@@H]32)c1	x	x	x	x	x	-9%
O=C(CSc1nnc(SCc2cccc3ccccc23)s1)N/N=C/c1c[nH]c2ccccc12	-26%	2%	-6%	-1%	0%	u
Cc1cc(O)ccc1Nc1nc(-c2sc(N)nc2C)cs1	-7%	-5%	1%	-8%	1%	u
